The values that follow come from PubChem BioAssay (Tox21).

“And” between values parts separate entries of the source, which are not always exact repeats. Equal values may be shown once. Inconclusive results are not listed. More than one record can exist for a structure, and the calls need not agree. The source made the active and inactive calls. Unless noted, the call rests on the fitted dose curve.

Assay [1] in a line: Nuclear factor erythroid 2-related factor 2/antioxidant responsive element (Nrf2/ARE) small molecule agonists: qHTS cell viability counter screen in human keratinocytes (AID 1919968; active means well fitted curve in the direction sought with a large enough effect in the repeat runs; an effect the other way counts as inactive or inconclusive; further: nearly all actives have a fitted effect of over 55% in size). The essentials:
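CellTiter-Fluor fluorescence, read 1 h after reagent, gave viability in the same wells as the ARE-luciferase assay. KeratinoSens cells (1,500/well) had 23 h compound exposure at 37 C/5% CO2 following 5 h plating.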

The nature of assay [2]: Nuclear factor erythroid 2-related factor 2/antioxidant responsive element (Nrf2/ARE) small molecule agonists: luciferase reporter gene qHTS assay in human keratinocytes (AID 1919969; further: nearly all actives have a fitted effect of over 35% in size; further: potency means the concentration at half of the fitted maximal effect). (In general: A reporter such as luciferase makes a cellular process visible.)
Assay [3] deals with Gonadotropin-releasing hormone receptor (Homo sapiens) (UniProt P30968). Briefly: Human gonadotropin-releasing hormone receptor (GnRHR) small molecule agonists, calcium flux assay in GnRHR-HEK293 cells (AID 1920063). Further: nearly all actives have a fitted effect of over 35% in size. The essentials: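 Agonist mode: compounds at 15 concentrations, in triplicate, went onto calcium dye-loaded GnRHR-HEK293 cells. Intracellular calcium was then followed as 480/540 nm fluorescence at 1 s intervals over 3 min.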
Sequence of Gonadotropin-releasing hormone receptor (Homo sapiens) (P30968 whole entry, looked up): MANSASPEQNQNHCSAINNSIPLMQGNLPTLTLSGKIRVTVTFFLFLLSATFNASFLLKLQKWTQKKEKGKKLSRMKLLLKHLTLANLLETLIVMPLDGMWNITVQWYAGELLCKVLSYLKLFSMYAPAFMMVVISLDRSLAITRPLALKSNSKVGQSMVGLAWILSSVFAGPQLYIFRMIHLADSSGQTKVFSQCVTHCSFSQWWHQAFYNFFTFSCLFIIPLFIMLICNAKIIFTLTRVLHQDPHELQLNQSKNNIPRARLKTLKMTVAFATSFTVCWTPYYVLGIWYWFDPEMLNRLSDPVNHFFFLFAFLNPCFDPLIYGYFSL
Background: Calcium assays in cells follow changes in intracellular calcium, usually with a dye or a luminescent sensor.

The target in assay [4] is KiSS-1 receptor (Homo sapiens) (UniProt Q969F8). Description: Human kisspeptin (KISS1R) small molecule agonists, calcium flux assay in KISS1R-HEK293 cells (AID 1920064; active means well fitted curve in the direction sought with a large enough effect in the repeat runs; an effect the other way counts as inactive or inconclusive). The gist of the method: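 Agonist mode: intracellular calcium rise tracked at 1 s intervals over 3 min (480/540 nm) immediately after compound addition to dye-loaded KISS1R-HEK293 stable cells. Each compound tested at 15 concentrations in triplicate.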
Sequence of KiSS-1 receptor (Homo sapiens) (Q969F8 whole entry, looked up): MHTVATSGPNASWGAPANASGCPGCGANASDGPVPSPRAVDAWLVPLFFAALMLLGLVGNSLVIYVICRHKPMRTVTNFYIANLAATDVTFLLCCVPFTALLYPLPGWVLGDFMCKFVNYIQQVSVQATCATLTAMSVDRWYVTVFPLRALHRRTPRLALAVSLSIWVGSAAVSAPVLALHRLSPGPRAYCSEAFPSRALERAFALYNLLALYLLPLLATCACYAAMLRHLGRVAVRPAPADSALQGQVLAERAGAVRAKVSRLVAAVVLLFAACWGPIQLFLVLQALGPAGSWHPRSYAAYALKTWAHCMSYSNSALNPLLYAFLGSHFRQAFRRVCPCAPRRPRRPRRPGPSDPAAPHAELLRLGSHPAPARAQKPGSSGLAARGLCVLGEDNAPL

A short description of assay [5]: G protein-coupled receptor (GPCR) small molecule agonists, calcium flux assay: HEK293 wild type cell line counter screen (AID 1920065). The gist of the method: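 Calcium flux counter screen: compound added in agonist mode at 15 concentrations in triplicate to dye-loaded parental HEK293 cells. Fluorescence (480/540) read kinetically for 3 min; ATP served as positive control.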

Assay [6] is described as follows: p53 small molecule agonists, cell-based qHTS assay with human liver microsomes (AID 1963577). The gist of the method:
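Fluorescence of the beta-lactamase reporter in p53RE-bla cells, detected with LiveBLAzer substrate (2 h, room temperature, dark), served as the read-out after 16 h compound exposure at 37 C with human liver microsomes and NADPH, each 0.5 mg/mL final.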
(In general: In qHTS, concentration-response curves come from the screen itself.)

Assay [7] in a line: p53 small molecule agonists, cell-based qHTS assay with rat liver microsomes (AID 1963578). The gist of the method:
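Cells carrying a p53 response element–beta-lactamase reporter were plated and rested 5 h, then dosed with compound in DMSO plus rat liver microsomes and NADPH, each at 0.5 mg/mL final. After 16 h at 37 C, LiveBLAzer substrate was added for 2 h.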

The nature of assay [8]: p53 small molecule agonists, cell-based qHTS assay with human liver microsomes: qHTS cell viability counter screen (AID 1963579). Further: nearly all actives have a fitted effect of over 45% in size. The essentials:
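Cytotoxicity counter screen: p53RE-bla, 4,000 cells/well; 5 h settle, 37 C/5% CO2; cpd + HLM 0.5 mg/mL + NADPH 0.5 mg/mL (final); 16 h, 37 C; CellTiter-Glo, 30 min RT, luminescence.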

A short description of assay [9]: p53 small molecule agonists, cell-based qHTS assay with rat liver microsomes: qHTS cell viability counter screen (AID 1963580). Further: nearly all actives have a fitted effect of over 45% in size. The essentials:
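Cytotoxicity counter screen: intracellular ATP measured by CellTiter-Glo luminescence in the same wells as the beta-lactamase reporter read, on HCT-116 p53RE-bla cells exposed 16 h at 37 C to compounds with rat liver microsomes and NADPH, each 0.5 mg/mL final.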

The nature of assay [10]: p53 small molecule agonists, cell-based qHTS assay: qHTS cell viability counter screen (AID 1963581). Further: nearly all actives have a fitted effect of over 45% in size. The gist of the method:
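Counter screen read by CellTiter-Glo luminescence (ATP content, 30 min at room temperature), run in the same wells as the beta-lactamase reporter read. HCT-116 p53RE-bla cells saw compounds for 16 h at 37 C.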

A short description of assay [11]: p53 small molecule agonists, cell-based qHTS assay (AID 1963582; active means well fitted activation curve with a large enough effect in the signal ratio in the repeat runs, not every such curve was filed as active; the % refers to the signal ratio). The essentials: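 Read-out is beta-lactamase FRET fluorescence after 2 h at room temperature with LiveBLAzer B/G substrate. p53 response element-bla cells were treated 16 h at 37 C with compounds in DMSO, added 5 h after seeding.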
Assay [12] addresses 5-hydroxytryptamine receptor 2A (Homo sapiens) (UniProt P28223). Description: 5-hydroxytryptamine receptor 2A (HTR2A) small molecule antagonists, cell-based qHTS assay (AID 1963586). Further: nearly all actives have a fitted effect of over 45% in size. The essentials:
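CHO cells stably expressing human HTR2A were plated for 18 h at 37 C, then loaded with calcium dye for 1 h. Compounds were preincubated 5 min at room temperature before DOI (4 nM solution) was added. Kinetic fluorescence was read for 3 min.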

The target is the same in assay [13]. Briefly: 5-hydroxytryptamine receptor 2A (HTR2A) small molecule agonists, cell-based qHTS assay (AID 1963587). Further: nearly all actives have a fitted effect of over 30% in size. The essentials:
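CHO cells stably expressing human HTR2A, plated 18 h, loaded with calcium dye 1 h at 37 C. Agonist mode: compounds added and intracellular calcium fluorescence recorded kinetically for 2 min at 1 sec intervals.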

The target of assay [14] is Muscarinic acetylcholine receptor M1 (Homo sapiens) (UniProt P11229). Briefly: Cholinergic receptor muscarinic 1 (CHRM1) small molecule antagonists, cell-based qHTS assay (AID 1963588). Further: nearly all actives have a fitted effect of over 40% in size. The gist of the method: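 Compounds were tested at 15 concentrations in three independent runs. Dye-loaded CHRM1-CHO cells were exposed 5 min at room temperature before stimulation by acetylcholine added at 50nM. Intracellular calcium was read kinetically on FDSS for 3 min.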
Sequence of Muscarinic acetylcholine receptor M1 (Homo sapiens) (P11229 whole entry, looked up): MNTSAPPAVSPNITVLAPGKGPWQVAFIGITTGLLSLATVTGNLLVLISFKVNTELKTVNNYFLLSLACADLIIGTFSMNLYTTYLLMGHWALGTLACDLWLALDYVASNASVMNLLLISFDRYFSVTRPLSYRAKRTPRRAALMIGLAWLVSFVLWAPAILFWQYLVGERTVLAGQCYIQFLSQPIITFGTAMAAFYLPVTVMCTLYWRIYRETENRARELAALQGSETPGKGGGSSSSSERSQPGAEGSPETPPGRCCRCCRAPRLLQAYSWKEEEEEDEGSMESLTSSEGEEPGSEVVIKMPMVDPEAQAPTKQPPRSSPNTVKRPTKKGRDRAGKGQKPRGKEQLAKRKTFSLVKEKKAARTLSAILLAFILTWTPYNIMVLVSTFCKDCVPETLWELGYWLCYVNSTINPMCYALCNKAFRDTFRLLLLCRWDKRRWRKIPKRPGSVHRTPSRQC

Assay [15] shares this target. Briefly: Cholinergic receptor muscarinic 1 (CHRM1) small molecule agonists, cell-based qHTS assay (AID 1963589). Further: nearly all actives have a fitted effect of over 35% in size. The gist of the method: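 Agonist-mode calcium-flux screen: compounds at 15 concentrations, three independent runs, were pin-transferred onto dye-loaded human CHRM1-CHO cells. Fluorescence was then recorded kinetically every second over minutes.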
Assay [16] in a line: cAMP Responsive Elements (CRE) small molecule antagonists, cell-based qHTS assay (AID 1963591; active means well fitted inhibition curve with a large enough effect in the signal ratio in the repeat runs, not every such curve was filed as active; the % refers to the signal ratio). The essentials:
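Antagonist mode: compounds are added alongside the adenylyl cyclase activator NKH477 (0.25 uM final) to CRE-bla HEK293T cells for 3 h. LiveBLAzer FRET substrate, 2 h at room temperature, reports bla expression.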

Assay [17] has as its target Beta-2 adrenergic receptor (Homo sapiens) (UniProt P07550). Briefly: Adrenergic beta2 receptor (ADRB2) small molecule antagonists, cell-based qHTS assay (AID 1963592). Further: nearly all actives have a fitted effect of over 50% in size. Further: potency means the concentration at half of the fitted maximal effect. The essentials:
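Assay format: CHO-ADRB2 cells, 18-20hr seeding at 37C/5% CO2, then compound plus 1nM isoproterenol agonist mix for 0.5hr RT. Homogeneous time-resolved fluorescence cAMP detection after 1hr, expressed as 665/615 nm ratio.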

Assay [18] addresses D(2) dopamine receptor (Homo sapiens) (UniProt P14416). Description: Dopamine D2 receptor (DRD2) small molecule agonists, cell-based qHTS assay (AID 1963594). Further: nearly all actives have a fitted effect of over 35% in size. Further: potency means the concentration at half of the fitted maximal effect. The essentials: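 HEK293 cells stably expressing human DRD2, pre-treated with PDE inhibitor Ro20-1724 (0.1 mM final) and compound 10 min at room temperature, then stimulated with NKH477 (200nM […]) for 30 min. cAMP read by HTRF (665/620 nm).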

Assay [19] shares this target. Briefly: Dopamine D2 receptor (DRD2) small molecule antagonists, cell-based qHTS assay (AID 1963595; active means well fitted inhibition curve with a large enough effect in the signal ratio in the repeat runs, with a control signal flat; the % refers to the signal ratio; further: potency means the concentration at half of the fitted maximal effect). The gist of the method:
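Human DRD2 antagonist qHTS measuring cAMP by HTRF. The cells are exposed to compound for 10 min, then to NKH477 (200 nM) and quinpirole (12 nM) for 30 min at RT, with Ro20-1724 (0.1 mM) present throughout.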

Assay [20] in a line: cAMP Responsive Elements (CRE) small molecule agonists, cell-based qHTS assay (AID 1963590). The essentials: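 Agonist mode: compound added to CRE-bla HEK 293T cells (2,000/well, 18 h after plating) for 3 h at 37 C/5% CO2. Reporter activity detected via FRET beta-lactamase substrate, 2 h room-temperature loading.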

Sequence of D(2) dopamine receptor (Homo sapiens) (P14416 whole entry, looked up): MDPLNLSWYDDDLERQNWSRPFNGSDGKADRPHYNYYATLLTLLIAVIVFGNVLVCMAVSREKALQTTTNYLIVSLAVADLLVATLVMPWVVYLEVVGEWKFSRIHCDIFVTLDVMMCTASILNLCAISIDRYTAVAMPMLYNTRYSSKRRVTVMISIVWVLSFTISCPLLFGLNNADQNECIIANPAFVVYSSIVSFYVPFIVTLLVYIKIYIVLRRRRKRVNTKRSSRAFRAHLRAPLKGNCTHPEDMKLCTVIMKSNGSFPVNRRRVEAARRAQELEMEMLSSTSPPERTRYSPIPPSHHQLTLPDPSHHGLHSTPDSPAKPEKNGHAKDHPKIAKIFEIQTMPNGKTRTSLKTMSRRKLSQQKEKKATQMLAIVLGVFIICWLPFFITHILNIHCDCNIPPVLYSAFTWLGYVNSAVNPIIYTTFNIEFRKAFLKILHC
Sequence of Beta-2 adrenergic receptor (Homo sapiens) (P07550 whole entry, looked up): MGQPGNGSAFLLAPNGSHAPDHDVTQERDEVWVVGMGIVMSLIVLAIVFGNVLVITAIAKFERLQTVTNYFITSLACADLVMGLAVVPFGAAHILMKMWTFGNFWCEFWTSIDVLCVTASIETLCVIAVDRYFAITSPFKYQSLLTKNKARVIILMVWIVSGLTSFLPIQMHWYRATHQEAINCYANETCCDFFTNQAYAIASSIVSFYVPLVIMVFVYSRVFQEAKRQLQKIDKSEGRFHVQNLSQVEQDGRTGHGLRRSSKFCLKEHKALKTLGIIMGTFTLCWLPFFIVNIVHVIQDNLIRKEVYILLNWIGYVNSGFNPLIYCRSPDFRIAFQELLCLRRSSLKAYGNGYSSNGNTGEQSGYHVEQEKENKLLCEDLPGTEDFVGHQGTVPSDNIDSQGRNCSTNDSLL
Sequence of 5-hydroxytryptamine receptor 2A (Homo sapiens) (P28223 whole entry, looked up): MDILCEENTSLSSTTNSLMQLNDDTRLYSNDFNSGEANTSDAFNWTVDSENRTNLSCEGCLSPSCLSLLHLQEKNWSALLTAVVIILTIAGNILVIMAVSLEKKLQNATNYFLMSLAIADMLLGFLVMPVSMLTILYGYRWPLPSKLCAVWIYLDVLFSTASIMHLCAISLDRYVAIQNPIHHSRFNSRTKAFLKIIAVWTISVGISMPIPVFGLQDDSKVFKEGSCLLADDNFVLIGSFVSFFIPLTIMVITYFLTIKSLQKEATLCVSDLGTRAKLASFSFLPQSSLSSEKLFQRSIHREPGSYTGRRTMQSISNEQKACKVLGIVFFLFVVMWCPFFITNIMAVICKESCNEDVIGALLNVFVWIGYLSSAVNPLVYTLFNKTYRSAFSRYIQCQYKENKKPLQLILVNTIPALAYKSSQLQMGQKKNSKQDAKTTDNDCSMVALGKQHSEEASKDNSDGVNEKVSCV

Turning to `COCCOCCOCCOCCO`, the Potency result in assay [1], in assay [2], in [3], in assay [4], in assay [5] and in assay [6] was “inactive” each time. For the same compound, the Potency result in [7], in [8], in assay [9], in assay [10], in assay [11] and in [12] was “inactive” throughout. Besides, the Potency result in assay [13], in assay [14], in assay [15], in assay [16], in assay [17] and in [18] was “inactive” throughout. Moreover, the Potency entry in [19] is “inactive”.
In the case of `O=c1[nH]c2cc(C(F)(F)F)c(N3CCOCC3)cc2n(CP(=O)(O)O)c1=O`, the Potency entry in assay [1], in [2], in [3], in assay [4], in [5] and in [6] was “inactive” in each case. The Potency result in assay [7], in assay [8], in assay [9], in assay [10], in assay [11] and in assay [12] was “inactive” in each case. The Potency result in [13], in assay [14], in assay [15], in assay [16], in assay [17] and in assay [19] was “inactive” each time. Further, the Potency in assay [18] is 29.8 µM (active).
In the case of `C=CC(=O)OCCN(CC)CC`, the Potency entry in assay [1], in assay [2], in [3], in assay [4], in assay [5] and in assay [6] was “inactive” each time. The Potency entry in assay [7], in [8], in [9], in assay [10], in assay [11] and in assay [12] was “inactive” in each case. Besides, the Potency entry in assay [13], in assay [14], in [15], in assay [16], in assay [17] and in assay [18] was “inactive” in each case. The Potency result in assay [19] was “inactive”.
For the compound `CN(C)Cc1ccccc1O`, the Potency result in assay [1], in assay [2], in assay [3], in assay [4], in [5] and in assay [6] was “inactive” each time. Moreover, the Potency entry in assay [7], in [8], in assay [9], in assay [10], in assay [11] and in assay [12] was “inactive” throughout. In addition, the Potency entry in assay [13], in assay [14], in [20], in assay [16], in assay [17] and in assay [18] was “inactive” throughout. For the same compound, the Potency result in assay [19] is “inactive”.
Consider `O=C(Nc1ccc(Cl)cc1)Nc1ccc(Cl)c(Cl)c1`, for which the Potency entry in assay [1], in [3], in assay [4], in [5], in [6] and in assay [7] was “inactive” throughout. The Potency result in assay [8], in assay [9], in assay [10], in assay [11], in [12] and in assay [13] was “inactive” each time. Moreover, the Potency result in [14], in assay [15], in assay [16] and in [18] was “inactive” throughout. The Potency in assay [2] is 21.6 µM (active) and inactive; in assay [17], 68.2 µM (active) and 54.5 µM (active); in assay [19] it was 48.6 µM (active) and inactive.
Turning to `CO[Si](C)(C)OC`, the Potency entry in assay [1], in assay [2], in [3], in [4], in [5] and in [6] was “inactive” throughout. Also, the Potency entry in assay [7], in [8], in assay [9], in [10], in assay [11] and in assay [12] was “inactive” in each case. The Potency result in assay [13], in assay [14], in assay [20], in [16], in [17] and in assay [18] was “inactive” in each case. For the same compound, the Potency result in assay [19] is “inactive”.
For `Cc1cnccn1`, the Potency entry in [1], in assay [2], in assay [3], in [4], in [5] and in [6] was “inactive” in each case. The Potency result in [7], in assay [8], in assay [9], in [10], in assay [11] and in assay [12] was “inactive” each time. In addition, the Potency entry in assay [13], in assay [14], in assay [20], in assay [16], in [17] and in assay [18] was “inactive” each time. Besides, the Potency result in [19] is “inactive”.
Take `Cn1cc(S(C)=O)c(=O)c2ccc(F)cc21` (stereo not given): the Potency entry in assay [1], in assay [2], in assay [3], in assay [4], in assay [5] and in assay [6] was “inactive” throughout. In addition, the Potency entry in [7], in assay [8], in assay [9], in assay [10], in [11] and in assay [12] was “inactive” each time. For the same compound, the Potency entry in assay [13], in assay [14], in [15], in assay [16] and in assay [19] was “inactive” each time.
